The text below walks through data of ChEMBL document CHEMBL3988442, “University of Dundee, Small-Polar-MMV Screening Library” (2021).

For some assays here: Potency and affinity values are given separately.

What all share (parameters): scale not given: direction of the effect not stated beside the values
For experiment [1], the target named is Protein translocase subunit SecA (Escherichia coli (strain K12)) (UniProt P10408). The experiment can be described thus: Assay to Identify E. coli SecA ATPase Inhibitors. Conditions: 30 µM. The class given is functional.
Sequence of Protein translocase subunit SecA (Escherichia coli (strain K12)) (P10408 whole entry): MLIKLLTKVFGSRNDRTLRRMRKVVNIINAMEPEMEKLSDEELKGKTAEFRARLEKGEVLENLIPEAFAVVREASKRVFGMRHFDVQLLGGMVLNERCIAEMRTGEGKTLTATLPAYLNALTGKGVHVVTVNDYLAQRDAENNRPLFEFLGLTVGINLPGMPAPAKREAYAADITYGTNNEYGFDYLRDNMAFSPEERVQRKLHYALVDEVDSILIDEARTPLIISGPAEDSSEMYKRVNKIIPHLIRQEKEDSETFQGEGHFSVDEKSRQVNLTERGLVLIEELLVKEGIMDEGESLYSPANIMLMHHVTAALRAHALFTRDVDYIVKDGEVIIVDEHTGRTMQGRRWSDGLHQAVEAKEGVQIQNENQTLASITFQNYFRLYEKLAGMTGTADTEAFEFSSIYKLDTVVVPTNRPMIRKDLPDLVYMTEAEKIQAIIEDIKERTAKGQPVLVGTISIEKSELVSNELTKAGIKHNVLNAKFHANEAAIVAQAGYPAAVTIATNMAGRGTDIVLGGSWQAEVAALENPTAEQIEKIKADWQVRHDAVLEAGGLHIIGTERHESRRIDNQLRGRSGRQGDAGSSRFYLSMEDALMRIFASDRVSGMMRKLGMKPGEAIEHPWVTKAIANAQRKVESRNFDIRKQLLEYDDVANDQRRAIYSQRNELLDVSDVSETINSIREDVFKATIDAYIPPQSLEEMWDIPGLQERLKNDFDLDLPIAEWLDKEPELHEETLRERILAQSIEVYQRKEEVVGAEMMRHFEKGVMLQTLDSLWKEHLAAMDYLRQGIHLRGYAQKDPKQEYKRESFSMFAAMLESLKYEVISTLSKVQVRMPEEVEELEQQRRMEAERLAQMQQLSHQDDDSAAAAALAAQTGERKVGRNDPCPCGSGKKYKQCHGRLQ
Experiment [2] has as its target T1, Ubiquitin-activating enzyme e1, putative (Leishmania donovani (strain BPK282A1)) (UniProt E9BSI1).
T1 sequence (whole entry): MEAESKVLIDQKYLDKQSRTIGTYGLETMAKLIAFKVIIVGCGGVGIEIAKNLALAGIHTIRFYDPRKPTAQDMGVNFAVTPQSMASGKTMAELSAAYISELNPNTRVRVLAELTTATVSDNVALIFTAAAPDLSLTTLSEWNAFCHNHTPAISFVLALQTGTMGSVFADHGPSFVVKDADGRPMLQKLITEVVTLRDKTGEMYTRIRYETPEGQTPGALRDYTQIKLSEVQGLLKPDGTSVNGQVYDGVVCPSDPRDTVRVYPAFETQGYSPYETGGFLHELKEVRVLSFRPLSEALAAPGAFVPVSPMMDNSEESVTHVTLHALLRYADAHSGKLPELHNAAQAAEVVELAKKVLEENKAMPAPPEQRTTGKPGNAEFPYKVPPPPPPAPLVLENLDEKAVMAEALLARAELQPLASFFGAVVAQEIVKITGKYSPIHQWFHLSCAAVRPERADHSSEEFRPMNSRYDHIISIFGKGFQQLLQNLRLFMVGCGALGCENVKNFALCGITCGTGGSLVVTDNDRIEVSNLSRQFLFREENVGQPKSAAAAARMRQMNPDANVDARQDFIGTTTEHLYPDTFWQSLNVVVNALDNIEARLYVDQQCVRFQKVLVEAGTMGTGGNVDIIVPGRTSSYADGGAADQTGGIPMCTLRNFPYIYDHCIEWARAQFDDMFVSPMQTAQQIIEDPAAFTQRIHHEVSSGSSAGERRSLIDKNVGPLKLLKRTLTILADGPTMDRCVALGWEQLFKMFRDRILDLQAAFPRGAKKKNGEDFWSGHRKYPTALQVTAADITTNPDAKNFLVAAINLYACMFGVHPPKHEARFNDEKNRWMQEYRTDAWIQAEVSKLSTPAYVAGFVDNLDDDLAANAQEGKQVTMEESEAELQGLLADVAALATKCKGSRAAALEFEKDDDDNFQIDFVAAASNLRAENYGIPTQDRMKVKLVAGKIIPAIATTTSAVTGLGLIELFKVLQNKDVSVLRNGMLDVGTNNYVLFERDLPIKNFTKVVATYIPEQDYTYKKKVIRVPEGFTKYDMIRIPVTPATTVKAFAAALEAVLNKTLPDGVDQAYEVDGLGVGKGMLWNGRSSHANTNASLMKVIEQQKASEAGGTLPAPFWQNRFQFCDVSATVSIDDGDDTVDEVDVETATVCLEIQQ
The experiment can be described thus: Leishmania donovani Ubiquitin Activating Enzyme (LdE1). It is filed as functional. To be noted: 30 µM.

Experiment [3] addresses T2, Aspartate--tRNA(Asp/Asn) ligase (Mycobacterium tuberculosis (strain ATCC 25618 / H37Rv)) (UniProt P9WFW3).
T2 sequence (whole entry): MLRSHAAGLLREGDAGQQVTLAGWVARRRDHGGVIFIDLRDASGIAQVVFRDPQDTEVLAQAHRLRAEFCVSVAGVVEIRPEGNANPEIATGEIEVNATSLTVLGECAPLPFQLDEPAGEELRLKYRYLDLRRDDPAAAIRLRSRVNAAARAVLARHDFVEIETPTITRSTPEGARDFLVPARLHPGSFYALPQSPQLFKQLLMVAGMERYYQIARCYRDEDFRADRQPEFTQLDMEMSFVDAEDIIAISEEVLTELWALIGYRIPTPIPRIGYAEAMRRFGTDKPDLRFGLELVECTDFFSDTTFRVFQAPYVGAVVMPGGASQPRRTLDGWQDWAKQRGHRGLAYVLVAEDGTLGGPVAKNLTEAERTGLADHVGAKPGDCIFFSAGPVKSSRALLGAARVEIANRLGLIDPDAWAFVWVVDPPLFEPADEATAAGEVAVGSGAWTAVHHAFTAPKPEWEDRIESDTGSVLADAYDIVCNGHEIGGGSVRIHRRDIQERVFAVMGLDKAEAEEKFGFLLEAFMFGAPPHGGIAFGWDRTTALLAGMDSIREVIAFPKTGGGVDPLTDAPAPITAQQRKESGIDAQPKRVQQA
In words: Assay for Asp RNA synthetase-1 from Mycobacterium tuberculosis. The class given is functional. To be noted: 30 µM.

Experiment [4] deals with AMP-activated protein kinase, AMPK (Homo sapiens) (UniProt P54646+O43741+P54619+Q9UGJ0+Q9Y478+Q13131+Q9UGI9). The experiment can be described thus: AMP-dependent Kinase enzyme assay. An in vitro enzyme assay that detects ADP turnover that is directly proportional to AMPK activity. This uses naive AMPK that is activated during the assay with MK-8722. The class given is functional. Conditions: 30 µM.

Experiment [5] has as its target Sialic acid-binding Ig-like lectin 9 (Homo sapiens) (UniProt Q9Y336). In words: Hs-Siglec9 ALPHAscreen SOP 20170721. To be noted: 10 µM.
For a further experiment, the system named is Trypanosoma cruzi. The experiment can be described thus: Trypanosoma cruzi phosphomannomutase and mannose-1-phosphate guanylyltransferase assay. The class given is functional. Conditions: 10 µM.
In experiment [6] the target is T3, Arginase-2, mitochondrial (Homo sapiens) (UniProt P78540).
T3 sequence (whole entry): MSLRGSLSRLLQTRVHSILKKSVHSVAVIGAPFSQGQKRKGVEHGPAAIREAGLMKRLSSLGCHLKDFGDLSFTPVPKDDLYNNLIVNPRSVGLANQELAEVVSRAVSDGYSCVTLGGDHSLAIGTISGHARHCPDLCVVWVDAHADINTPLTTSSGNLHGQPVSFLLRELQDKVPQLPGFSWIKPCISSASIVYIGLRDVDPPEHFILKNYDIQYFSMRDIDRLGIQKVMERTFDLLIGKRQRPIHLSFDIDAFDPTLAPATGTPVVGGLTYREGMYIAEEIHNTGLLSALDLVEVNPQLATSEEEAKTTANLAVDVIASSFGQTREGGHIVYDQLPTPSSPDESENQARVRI
In words: in vitro enzyme assay to detect the production of urea directly proportional to the activity of Arginase II. Further: in the data most compounds retested in dose-response had high values. The class given is functional. To be noted: 33.3 µM.

The target in experiment [7] is T4, Proteasome subunit beta (Trypanosoma cruzi) (UniProt O96673).
T4 sequence (whole entry): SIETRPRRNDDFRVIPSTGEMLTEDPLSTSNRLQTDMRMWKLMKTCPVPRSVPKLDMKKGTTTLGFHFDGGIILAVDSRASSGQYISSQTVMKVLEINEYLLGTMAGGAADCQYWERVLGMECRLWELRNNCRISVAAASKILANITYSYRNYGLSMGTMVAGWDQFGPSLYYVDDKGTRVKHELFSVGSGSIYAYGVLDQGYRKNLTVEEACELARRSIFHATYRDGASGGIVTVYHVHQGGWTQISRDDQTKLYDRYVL
In words: Trypanosoma cruzi proteasome chymotrypsin-like activity (TcProtChymo) assay. Further: in the data most compounds retested in dose-response had high values. It is filed as functional. To be noted: 9.37 µM.

The species named for the next experiment is Homo sapiens. The experiment can be described thus: To identify inhibition of the IFN signalling (Jak-Stat) pathway via expression of an eGFP reporter gene under the control of an IFN-stimulated response element (ISRE) containing MxA promoter. The class given is functional. To be noted: 30 µM. Background: In a reporter assay the amount or activity of a reporter protein is the signal.

Experiment [8] addresses Shiga toxin 2 (Escherichia coli O157:H7) (UniProt P09385+P09386). In words: E. coli 0.157:H7 Shiga Toxin SOP - stx2 screening assay. Conditions: 30 µM. It is filed as functional.
In experiment [9] the target is T5, Tyrosyl-tRNA synthetase, putative (Trypanosoma cruzi (strain CL Brener)) (UniProt Q4DSP6).
T5 sequence (whole entry): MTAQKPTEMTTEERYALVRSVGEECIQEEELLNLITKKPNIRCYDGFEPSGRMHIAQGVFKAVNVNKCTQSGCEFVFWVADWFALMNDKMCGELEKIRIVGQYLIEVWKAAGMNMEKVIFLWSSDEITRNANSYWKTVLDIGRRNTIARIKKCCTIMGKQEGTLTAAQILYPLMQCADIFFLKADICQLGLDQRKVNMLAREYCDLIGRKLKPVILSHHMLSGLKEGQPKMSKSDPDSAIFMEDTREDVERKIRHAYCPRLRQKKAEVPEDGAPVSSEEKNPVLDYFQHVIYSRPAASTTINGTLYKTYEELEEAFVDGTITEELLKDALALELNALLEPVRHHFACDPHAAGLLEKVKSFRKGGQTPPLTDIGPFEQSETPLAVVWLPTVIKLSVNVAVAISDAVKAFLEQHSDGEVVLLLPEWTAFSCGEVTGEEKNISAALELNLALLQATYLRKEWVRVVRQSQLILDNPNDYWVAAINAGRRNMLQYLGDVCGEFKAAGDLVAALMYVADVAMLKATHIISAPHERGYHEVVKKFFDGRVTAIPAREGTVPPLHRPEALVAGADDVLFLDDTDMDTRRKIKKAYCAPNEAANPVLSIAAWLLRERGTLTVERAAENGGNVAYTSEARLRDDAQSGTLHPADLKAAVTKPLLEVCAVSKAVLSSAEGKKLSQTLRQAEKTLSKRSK
The experiment can be described thus: Trypanosoma cruzi tyrosyl tRNA synthetase (TcYRS) _High Tyrosine SOP. Further: in the data most compounds retested in dose-response had high values. The class given is functional. To be noted: 30 µM.

The target of experiment [10] is T5, Tyrosyl-tRNA synthetase, putative (Trypanosoma cruzi (strain CL Brener)). In words: Trypanosoma cruzi tyrosyl tRNA synthetase (TcYRS) SOP. It is filed as functional. To be noted: 30 µM.
The target in experiment [11] is Chromo domain-containing protein 1 (Saccharomyces cerevisiae (strain ATCC 204508 / S288c) (Baker's yeast)) (UniProt P32657). The experiment can be described thus: ScCHD-1 Enzyme Inhibition Assay. Further: in the data most compounds retested in dose-response had high values. It is filed as functional. To be noted: 30 µM.
Sequence of Chromo domain-containing protein 1 (Saccharomyces cerevisiae (strain ATCC 204508 / S288c) (Baker's yeast)) (P32657 whole entry, the tested form may be a part): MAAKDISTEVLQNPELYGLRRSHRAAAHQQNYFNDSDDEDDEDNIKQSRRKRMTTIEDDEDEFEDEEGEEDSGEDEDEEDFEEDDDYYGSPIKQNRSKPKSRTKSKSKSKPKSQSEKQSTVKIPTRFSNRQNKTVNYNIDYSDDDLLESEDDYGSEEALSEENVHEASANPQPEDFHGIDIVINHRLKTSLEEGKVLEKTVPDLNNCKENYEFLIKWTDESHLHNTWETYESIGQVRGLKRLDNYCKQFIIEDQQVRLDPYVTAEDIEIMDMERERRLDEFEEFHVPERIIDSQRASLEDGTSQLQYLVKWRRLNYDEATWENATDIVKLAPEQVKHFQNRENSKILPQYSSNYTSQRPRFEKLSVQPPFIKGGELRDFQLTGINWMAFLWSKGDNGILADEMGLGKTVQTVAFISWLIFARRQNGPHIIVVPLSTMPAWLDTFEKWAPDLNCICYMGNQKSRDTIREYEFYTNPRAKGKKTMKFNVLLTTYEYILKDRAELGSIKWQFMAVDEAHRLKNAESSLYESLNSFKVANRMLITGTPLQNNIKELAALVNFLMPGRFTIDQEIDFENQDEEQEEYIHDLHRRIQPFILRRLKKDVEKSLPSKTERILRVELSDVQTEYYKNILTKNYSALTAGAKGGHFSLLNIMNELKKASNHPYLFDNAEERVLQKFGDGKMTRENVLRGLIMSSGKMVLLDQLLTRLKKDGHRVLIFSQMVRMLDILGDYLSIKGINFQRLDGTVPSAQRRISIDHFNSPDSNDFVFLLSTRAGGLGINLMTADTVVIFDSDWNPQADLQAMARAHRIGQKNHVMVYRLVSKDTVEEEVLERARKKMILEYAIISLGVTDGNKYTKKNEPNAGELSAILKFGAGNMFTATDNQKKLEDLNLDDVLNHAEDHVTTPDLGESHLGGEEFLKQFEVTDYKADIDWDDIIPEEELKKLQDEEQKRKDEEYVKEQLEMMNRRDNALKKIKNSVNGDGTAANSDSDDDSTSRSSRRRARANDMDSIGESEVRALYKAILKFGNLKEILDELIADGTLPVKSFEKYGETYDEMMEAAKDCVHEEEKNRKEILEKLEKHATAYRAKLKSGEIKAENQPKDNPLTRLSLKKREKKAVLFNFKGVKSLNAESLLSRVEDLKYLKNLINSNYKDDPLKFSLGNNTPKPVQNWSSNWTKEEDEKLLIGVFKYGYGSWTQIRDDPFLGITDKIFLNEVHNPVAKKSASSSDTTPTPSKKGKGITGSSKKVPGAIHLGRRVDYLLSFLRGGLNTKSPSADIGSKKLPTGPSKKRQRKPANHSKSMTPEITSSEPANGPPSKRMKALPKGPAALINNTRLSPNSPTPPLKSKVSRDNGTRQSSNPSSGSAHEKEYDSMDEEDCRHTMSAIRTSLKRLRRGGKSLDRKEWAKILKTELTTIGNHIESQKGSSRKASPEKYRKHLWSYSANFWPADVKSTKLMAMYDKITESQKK

Sequence of Sialic acid-binding Ig-like lectin 9 (Homo sapiens) (Q9Y336 whole entry): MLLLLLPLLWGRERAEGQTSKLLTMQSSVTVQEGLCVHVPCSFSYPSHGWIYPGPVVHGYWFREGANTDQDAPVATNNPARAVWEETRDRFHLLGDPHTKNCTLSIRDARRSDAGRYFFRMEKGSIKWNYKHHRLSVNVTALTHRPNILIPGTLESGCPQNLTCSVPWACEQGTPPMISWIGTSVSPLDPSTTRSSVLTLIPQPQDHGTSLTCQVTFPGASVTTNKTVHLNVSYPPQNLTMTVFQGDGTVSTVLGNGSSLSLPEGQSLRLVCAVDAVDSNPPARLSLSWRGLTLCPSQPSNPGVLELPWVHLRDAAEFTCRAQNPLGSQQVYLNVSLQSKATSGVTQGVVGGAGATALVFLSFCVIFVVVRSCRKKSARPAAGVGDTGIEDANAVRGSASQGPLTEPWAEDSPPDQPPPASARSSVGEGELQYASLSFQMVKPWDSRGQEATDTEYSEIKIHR

Take `CCN1C[C@H]2[C@@H](C1)N(S(=O)(=O)c1cccnc1)CC[C@H]2OC`: the Percent Effect in [1] is -0.0411%; in [2], 5.33%; in [3], 1.49%; in experiment [4], 5.24%; in experiment [5], -6.52%; in the experiment on Trypanosoma cruzi, -5.91%. The Percent Effect in experiment [6] was -2.56%; in experiment [7] it was 4.49%; in the experiment filed under Homo sapiens, 14.5%; in [8], -25%; in experiment [9], -3.19%; in [10] it was -3.85%. Moreover, the Percent Effect in experiment [11] is -1.11%.
`c1cc(CN2C[C@@H]3COC[C@]3(COCC3CC3)C2)ccn1`: the Percent Effect in experiment [1] was 1.31%; in experiment [2], 14.7%; in experiment [3], -0.406%; in experiment [4], -2.54%; in [5] it was -3.01%; with Trypanosoma cruzi it was -4.13%. Also, the Percent Effect was -1.58% in [6]; 7.58% in [7]; -2.49% in the experiment filed under Homo sapiens; -47.3% in experiment [8]; 2.12% in [9]; 7.69% in experiment [10]. Further, in experiment [11], the Percent Effect was -2.5%.
As to `COc1ccc(CN2C[C@@H]3OCCN(c4ncccn4)[C@@H]3C2)cc1`, the Percent Effect in experiment [1] was 1.18%; in experiment [2], 0%; in [3], 3.34%; in experiment [4], 11.4%; in [5], 2.48%; in the experiment with Trypanosoma cruzi, -4.13%. Besides, the Percent Effect in experiment [6] is 2.1%; in [7], 3.61%; in the experiment listed under Homo sapiens, 22.3%; in experiment [8], -20%; in [9] it was 1.06%; in experiment [10], -1.28%. Also, the Percent Effect in experiment [11] turned out to be 0.371%.
Regarding `CC(C)CN1CCC2(CC1)C(=O)Nc1ccc(C(=O)N(C)C)cc12`, the Percent Effect was -4.79% in experiment [1]; 5.41% in [2]; -0.578% in experiment [3]; -2.95% in [4]; -1.19% in experiment [5]; -3.81% in the experiment on Trypanosoma cruzi. Besides, the Percent Effect in experiment [6] came out at 0.248%; in experiment [7], 8.67%; in the experiment filed under Homo sapiens, 7.43%; in [8], 5.38%; in [9], 4.3%; in experiment [10], 8.64%. The Percent Effect in experiment [11] was -2.28%.
As to `Cc1cccc(CN2CC[C@@H]3[C@@H]2CCN3C(=O)c2ccno2)n1`, the Percent Effect in [1] was -0.832%; in [2] it was -2.7%; in experiment [3] it was 3.7%; in experiment [4], -8.15%; in experiment [5] it was -3.73%; with Trypanosoma cruzi it was 6.84%. Further, the Percent Effect in experiment [6] was -1.67%; in experiment [7], 12.1%; in the experiment listed under Homo sapiens it was -11.7%; in experiment [8], -15.7%; in experiment [9] it was -13.9%; in [10], 1.22%. Moreover, the Percent Effect in experiment [11] is 94%.
